Results taken from PubChem BioAssay (NCI).
The panel holds about 83,000 compounds, 20% with a hit somewhere; the sample as a whole holds those more often.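 Note: values are percent growth. 100 is the growth of untreated cells, values between 100 and 0 indicate rising inhibition; between -100 and 0 indicates cell death.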 A number with no mark means an inactive call. Calls of active or inactive are those of the source. How the source made its calls: active means growth percent below 10; inactive means the rest.

How the values were obtained:
Assay in all cases: NCI-60 one-dose screen, 48 h (100 = growth as untreated, 0 = no growth, -100 = all killed)
Details in all cases: 10 µM unless noted
SR leukemia = test system: SR leukemia
RPMI-8226 leukemia = test system: RPMI-8226 leukemia
OVCAR-8 ovarian = test system: OVCAR-8 ovarian
OVCAR-5 ovarian = test system: OVCAR-5 ovarian
OVCAR-4 ovarian = test system: OVCAR-4 ovarian
SK-OV-3 ovarian = test system: SK-OV-3 ovarian
IGROV1 ovarian = test system: IGROV1 ovarian
OVCAR-3 ovarian = test system: OVCAR-3 ovarian
HS 578T breast = test system: HS 578T breast
NCI/ADR-RES ovarian = test system: NCI/ADR-RES ovarian
T-47D breast = test system: T-47D breast
BT-549 breast = test system: BT-549 breast
SW-620 colon = test system: SW-620 colon
MCF7 breast = test system: MCF7 breast
HCT-116 colon = test system: HCT-116 colon
HCC-2998 colon = test system: HCC-2998 colon
KM12 colon = test system: KM12 colon
MDA-MB-435 melanoma = test system: MDA-MB-435 melanoma

| SMILES | growth (SR leukemia) | growth (RPMI-8226 leukemia) | growth (OVCAR-8 ovarian) | growth (OVCAR-5 ovarian) | growth (OVCAR-4 ovarian) | growth (SK-OV-3 ovarian) | growth (IGROV1 ovarian) | growth (OVCAR-3 ovarian) | growth (HS 578T breast) | growth (NCI/ADR-RES ovarian) | growth (T-47D breast) | growth (BT-549 breast) | growth (SW-620 colon) | growth (MCF7 breast) | growth (HCT-116 colon) | growth (HCC-2998 colon) | growth (KM12 colon) | growth (MDA-MB-435 melanoma) [%] |
| --- | --- | --- | --- | --- | --- | --- | --- | --- | --- | --- | --- | --- | --- | --- | --- | --- | --- | --- |
| CN(C)c1cccc2[nH]c(-c3[nH]ncc3Nc3ccnc(N)n3)nc12 | 7.64% (active) | -15.6% (active) | -22.7% (active) | -1.19% (active) | -11.7% (active) | 0.381% (active) | -11% (active) | -6.36% (active) | -13.8% (active) | -1.48% (active) | -18.3% (active) | -31.5% (active) | -5.42% (active) | -46.1% (active) | -40.8% (active) | -41.9% (active) | -31.8% (active) |  |
| CCc1nnc(NC(=O)c2ccoc2COc2ccccc2)s1 | 26.4% | 30.8% | 63.8% | 84.7% | 92.2% | 75.9% | 53.4% | 33.8% | 62% | 12% | 45.7% | 51.2% | 24% |  | 30.6% | 69% | 31.6% |  |
| C=C(C)[C@@H]1CC[C@]2(C=O)CC[C@]3(C)[C@H](CC[C@@H]4[C@@]5(C)C/C(=C/c6cccnc6)C(=O)C(C)(C)[C@@H]5CC[C@]43C)[C@@H]12 | 40.6% | 35.5% | 63.5% | 128% | 64.6% | 117% | -31.2% (active) | 74.3% | 87.4% | 78.5% | 31.9% | 75.6% | 76.2% | 40.5% |  | 99% | 78.3% |  |
| CCNCCCn1c2c(c3ccc([N+](=O)[O-])cc3c1=O)C(=O)c1cc(OC)cnc1-2 | 0% (active) | -22% (active) | -37% (active) | 12.3% | 10.4% | -25.3% (active) | -24.1% (active) | -33.1% (active) | 8.88% (active) | -40.2% (active) | -12.9% (active) | -16.2% (active) | -27% (active) | -3.1% (active) | -69.8% (active) | -8.05% (active) | -3.89% (active) |  |
| COC(=O)[C@]12CC[C@@H](C)[C@H](C)[C@@H]1C1=CC[C@@H]3[C@@]4(C)C[C@@H](OC(C)=O)[C@H](O)[C@@](C)(COC(C)=O)[C@@H]4[C@H](O)C[C@@]3(C)[C@]1(C)CC2 | -17.7% (active) | -23.7% (active) | -53.7% (active) | -75.8% (active) | -70.3% (active) | -81.5% (active) | -61.3% (active) | -79.4% (active) | -28.4% (active) | -63.7% (active) | -66.3% (active) | -85.8% (active) | -80.9% (active) |  | -69.5% (active) | -89.7% (active) |  |  |
| O=C(Nc1ccc(/C=C2\SC(=O)N(Cc3ccc(OC(F)(F)F)cc3)C2=O)cc1)c1ccc(Cl)c([N+](=O)[O-])c1 | -0.106% (active) | -11.2% (active) | 87.5% | 85.5% | 31.4% | 93.7% | 79.9% | 48.2% | 72.1% | 73.6% | 4.78% (active) | 75.3% | 2.11% (active) | 1.61% (active) | 67.5% | 96.7% | 53.1% |  |
| C=C1C(=O)O[C@H]2[C@H]1CC/C(COC(=O)N[C@H](Cc1c[nH]c3ccccc13)C(=O)OC)=C\CC[C@@]1(C)O[C@@H]21 | 3.67% (active) | 2.85% (active) | 50.5% | 98.6% | 61.4% | 96.2% | 16.5% | -21.9% (active) | 81.1% | 87.2% | -45.3% (active) | 26.4% | -1.92% (active) | 14.7% | -58.2% (active) | 101% | 92.6% |  |
| N#CC1=C(N)Oc2ccc3ccccc3c2C1c1ccccc1 (centres undefined) | 25.1% | 21.8% | 49.8% | 55.8% | 73.6% | 47.2% | 25.5% | 18.4% | 23.8% | 8.41% (active) | 40.8% | 19.8% | 28% | 14.8% | 19.4% | 69.3% | 24.5% |  |
| O=C1/C(=C\c2ccco2)SC(=S)N1CCc1ccc(O)cc1 | 95.7% | 83.1% | 102% | 103% | 90.3% | 100% | 94.6% | 105% | 99.5% | 103% | 67.6% | 87.2% | 109% | 114% |  | 116% | 85.5% |  |
| C/C(=N/NC(N)=S)C(=O)O | 90% | 75.2% | 71.2% | 91.1% | 85.5% | 107% | 56.7% | 77% |  | 65.3% | 28.6% | 102% | 77.6% | 26.2% | 10.6% | 94.3% | 109% | 85.8 |
| COc1cc2c(cc1-c1c(C)noc1C)ncc1nc(C3CCCCC3)n([C@@H](C)COC(F)F)c12 | 14.5% | 13.3% | 39.1% | 76.6% | 41.8% | 4.85% (active) | 43.8% | 35.6% | 14.3% | 37% | 25% | 52.9% |  | 12.1% | 24.8% | 50.5% | 35.9% |  |
| C/C(=N\Nc1cc(C)c2ccccc2n1)c1ccccn1 | 1.94% (active) | -24% (active) | -23.3% (active) | 20.6% | -8.85% (active) | 22.3% | -26.7% (active) | -0.251% (active) | 35.6% | -8.13% (active) | 16.5% | 24.1% | 7.9% (active) | -82.9% (active) | -76.2% (active) | 4.77% (active) | 4.67% (active) |  |
| CCCCN1CCCCn2c1nc1c2c(=O)n(C)c(=O)n1C | 87.6% | 103% | 95.5% | 117% | 107% | 110% | 106% | 102% | 100% | 99.9% | 107% | 108% | 102% |  | 104% | 95.9% | 101% |  |
| COc1cccc(-c2nn(-c3ccccc3)cc2-c2ccnc(NCCCNS(=O)(=O)c3ccc(C(F)(F)F)cc3)c2)c1 | -13.1% (active) | 13.3% | 30.7% | 50.1% | 33.5% | 37.7% | 39.6% | 36% | 38.7% | 22.8% | -2.76% (active) | 36.6% |  | 16.9% | 22.9% | 20% | 23.8% |  |
| COc1ccc(/C(=C\c2ccc3c(c2)OCO3)C(=O)Nc2nc3ccccc3s2)cc1OC | 69.8% | 78.2% | 86.8% | 93.7% | 92.2% | 102% | 101% | 97% | 95% | 98.1% | 92.3% | 88.7% | 102% | 89.5% | 73.6% | 102% | 85.4% |  |
| COc1ccc2c(c1)c1nc3cc(C)c(C)cc3nc1n2CCN(C)C | -8.86% (active) | -16.3% (active) | 6.83% (active) | -2.58% (active) | 19.8% | 27.5% | -7.58% (active) | 27.1% | 44.6% | -70.3% (active) | 25.3% | 56% | -66.1% (active) | -69.9% (active) | -70.1% (active) | 20.5% | 18% |  |
